Screens as filed in PubChem BioAssay.
The list is not random: actives were taken first. Their share in the collection is about 0.8%.
Glioma ERSR ind = induces the endoplasmic reticulum stress response in human glioma cells; U87-MG GRP78 promoter luciferase reporter, 16 h; Potency, µM, inactives show at the highest dose activation, usual class: activators; 420,000 tested, 0.02% active; AID 602332; active means well fitted activation curve with a large enough effect; inconclusive means small, poorly fitted or top-dose-only effect; inactive means no such curve, though single readings can be large or run the other way; further: potency means the concentration at half of the fitted maximal effect; series mostly up to about 76 µM; % of control where 0% means no effect; nearly all actives have a fitted effect of over 35% in size
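Stably transfected U87-MG human glioma cells carrying a GRP78-based luminescent sensor were seeded at 1000 cells/well, pin-dosed with compounds and incubated 16 h. Luciferase reagent was then added, and end-point luminescence was read after 10 min at room temperature.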
TRPML1 inh = inhibitors of human TRPML1 channel. activity change, negative = inhibition, % (concentration not given with the values). TRPML1-inducible cells, Ca2+ dye fluorescence, FDSS; hits give low values; inhibition of EC80 agonist-evoked calcium signal. Q9GZU1. 390,000 tested, 0.02% active; in the data active means activity change below about -50%; inconclusive means between about -30% and that limit;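 further: stimulus is agonist 54-4 at its EC80 concentration; on the % scale 0 is the no-effect control and ±100 the full control effect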
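Tet-induced TRPML1-DL cells loaded with Ca8 no-wash calcium dye were read kinetically on FDSS. Compound addition was followed by EC80 agonist 54-4 (4 uM final); inhibition was read over 110 s.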
TRPML1 ag = human mucolipin-1 channel agonism; TRPML1-expressing cells, Ca2+ dye fluorescence, FDSS; activation, % (concentration not given with the values); 410,000 tested, 0.12% active; in the data active means activation above about 50%; inconclusive means mostly about 30% to 49%; further: 0% is about no effect
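In this qHTS format, compounds were pin-transferred onto Ca8-dye-loaded TRPML1-DL cells induced with Tet overnight, and intracellular Ca2+ fluorescence was recorded kinetically for 110 s after a 10 s baseline. A subsequent 4uM final 54-4 (EC80) addition followed by a second 110 s read served as the antagonist phase.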
TRHR enhancer = TRH receptor (human) allosteric enhancement; P34981; enhancement, % at 2 µM; AID 493056; TRHR cells, fluo-8 calcium fluorescence, EC20 TRH enhancement; 360,000 tested, 0.66% active; in the data active means enhancement above about 30%; further: 0% is about no effect
Target sequence (P34981 whole entry, looked up): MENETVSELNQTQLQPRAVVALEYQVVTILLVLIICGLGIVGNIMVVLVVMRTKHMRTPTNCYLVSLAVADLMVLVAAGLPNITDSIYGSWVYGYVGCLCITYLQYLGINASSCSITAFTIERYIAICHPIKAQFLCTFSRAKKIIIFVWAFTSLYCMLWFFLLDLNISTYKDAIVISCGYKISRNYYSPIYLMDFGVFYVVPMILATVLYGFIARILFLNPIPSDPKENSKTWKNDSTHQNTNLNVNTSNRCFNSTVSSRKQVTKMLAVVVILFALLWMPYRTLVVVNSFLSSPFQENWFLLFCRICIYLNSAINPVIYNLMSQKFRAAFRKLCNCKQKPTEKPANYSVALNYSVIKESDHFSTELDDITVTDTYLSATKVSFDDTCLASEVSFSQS
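TRHR-expressing cells loaded with fluo-8 calcium dye were read kinetically (ex 480/em 530) during compound addition, then stimulated with an EC20 of TRH (10 nM final). Enhancement of the Gq-mediated intracellular calcium response was scored.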
TRHR agonist = TRH receptor (human) agonism; AID 493084; activation, % at 2 µM; 360,000 tested, 0.18% active; TRHR cells, calcium flux fluo-8, FDSS agonist mode; P34981; in the data active means activation above about 30%; further: 0% is about no effect
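Read-out: compound-evoked intracellular calcium rise in TRHR cells, fluo-8 dye, kinetic FDSS fluorescence at 1 s/cycle following a 10-cycle baseline. Cells cultured overnight before dye loading (30 min–1.5 h, RT).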
An asterisk follows results filed as active; ? = inconclusive; · = no result given; ! = repeats disagree.

SMILES	Glioma ERSR ind	TRPML1 inh	TRPML1 ag	TRHR enhancer	TRHR agonist
COc1c(NC(C)=O)c2ccccc2c2ccccc12	-1%	6	1	38*	0
COc1cc(=O)n2c(c1C(=O)N(C)Cc1nonc1C)CCN(Cc1ccc(F)cc1)CC2	-2%	·	·	·	·
Cc1ccccc1N1CC(C(=O)Nc2ccc(S(=O)(=O)N3CCCCC3)cc2)CC1=O (configuration not stated)	-5%	-5	0	35*	-1
O=C(Nc1nnc(/C=C/c2ccccc2)s1)c1ccco1	2%	1	1	34*	0
Fc1cc(F)cc(Nc2nc(NC3CCCC3)nc(C3CO3)n2)c1 (configuration not stated)	·	·	·	-9	4
Cc1cc(-c2ccc(C(C)C)c(S(=O)(=O)N3CCOc4ccccc43)c2)on1	-5%	-28	139*	-2	3
CC(=O)Nc1ccc(S(=O)(=O)Nc2cc(C)cn(Cc3ccccc3)c2=O)cc1	-4%	-8	0	-2	1
COc1ccc(S(=O)(=O)N(C)CC(=O)NC2CCCCC2)cc1Cl	-4%	5	3	-1	-1
COC(=O)/C=C/S(=O)(=O)c1ccc(NC(C)=O)cc1	2%	-6	0	33*	1
CCn1c(SCC(=O)N(C)CC(=O)Nc2ccc(OC)cc2)nnc1-c1ccco1	-4%	-11	1	38*	-1
COC(=O)C1CCN(Cc2ccc3c(c2)CN(C(=O)c2cc(-c4ccc(C)o4)[nH]n2)CCO3)CC1	-4%	·	·	·	·
COc1cc(/C=C2/C(=O)NN(c3cccc(C)c3)C2=O)cc([N+](=O)[O-])c1O	-6%	-8	2	9	0
Cc1ccn(CCC(=O)N2CCOc3ccc(C(O)C4CCCCC4)cc3C2)n1 (configuration not stated)	-2%	·	·	·	·
COc1cccc(C(=O)NCc2nc(-c3cccc(NC(=O)c4ccoc4C)c3)oc2C)c1	-1%	·	·	·	·
CCc1nn(C(CC)C(=O)NCc2ccc(OC)c(OC)c2)c(=O)c2cc3oc(C)cc3n12 (configuration not stated)	0%	-9	0	41*	-2
c1ccc(Nc2nc(N3CCOCC3)nc(N3CCOCC3)n2)cc1	-4%	-6	1	39*	0
CC(C)CC(=O)N1CCN(C(=O)c2ccc(-c3ccccc3)cc2)CC1	-4%	-6	0	31*	0
Cc1ccc2nc3c(cc2c1)c(NC(=O)C1CCCO1)nn3CC(C)C (configuration not stated)	1%	1	1	6	0
C=CCNC(=S)NNC(=O)c1cccc(Br)c1	0%	3	2	4	0
Cc1cccc(N2CC(C(=O)Nc3ccc(S(=O)(=O)N4CCCCC4)cc3)CC2=O)c1C (configuration not stated)	-3%	-14	3	20	0
CCN1/C(=C/c2ccc3cc(C)ccc3[n+]2CC)Sc2ccccc21	-11%	-6	?	25	50*
Cc1ccc2[nH]c(O)c(N=Nc3ccccc3[N+](=O)[O-])c2c1	2%	14	0	·	·
CC1CCN(c2ccc3c(c2)S(=O)(=O)c2cccc(C(=O)NC4CCCCC4)c2C3=O)CC1	5%	19	25	-2	39*
COc1ccc2noc3c2c1C(=O)c1ccccc1-3	-1%	1	79*	·	·
O=C(N/N=C/c1ccco1)c1cc(-c2ccccc2)n[nH]1	10%	-1	0	1	0
SMILES	Glioma ERSR ind	TRPML1 inh	TRPML1 ag	TRHR enhancer	TRHR agonist
O=C(COc1nsnc1N1CCOCC1)N/N=C/c1ccccc1O	-2%	-5	1	32*	2
COc1cc(C)nc(-c2csc(C)n2)n1	0%	4	0	31*	-1
Cc1ccc(C)c(N2CCN(C(c3ccccc3)c3nnnn3C(C)(C)C)CC2)c1 (configuration not stated)	·	·	86*	·	·
O=C(OCCN1C(=O)c2cccc3c(N4CCOCC4)ccc(c23)C1=O)c1cccc(Cl)c1	-5%	-6	19	1	35*
CCCNC(=O)c1nc(C)n(-c2cc(Cl)cc(Cl)c2)n1	-6%	-5	1	0	-1
CCc1ccc(S(=O)(=O)NCc2nc(N3CCCC3)c3cccc(C)c3n2)cc1	-5%	·	·	·	·
O=C(NCc1ccncc1)c1cnn(-c2nccc(-c3cccs3)n2)c1C1CC1	-6%	·	·	·	·
N#C/C(=C\c1ccc(-c2ccc(C(=O)O)cc2)o1)c1nc2ccccc2[nH]1	4%	7	61*	4	31*!
Cc1ccc(NC(=O)C2(c3ccc([N+](=O)[O-])cc3)CCCC2)cc1	-5%	-3	1	33*	5
CC(C)c1c(C(=O)NCC(C)(C)N2CCOCC2)cnn1-c1nccc(-c2cccs2)n1	-3%	·	·	·	·
COc1ccc(-c2c(C)nn(Cc3ccccc3)c2N)cc1	-1%	44	0	30*	0
COc1ccc(/C=N/NC(=O)c2[nH]c3ccc(Br)cc3c2-c2ccccc2)c(C(=O)O)c1OC	-8%	-9	0	1	1
N#Cc1ccc(Oc2c(Cl)cncc2Cl)cc1	-5%	13	0	37*	0
Cc1ccccc1NC(=O)c1ccc(N(Cc2ccccc2)S(C)(=O)=O)cc1	-7%	2	-1	36*	0
COc1ccc(/C=c2\s/c(=C/C(=O)c3ccc(C)cc3)[nH]c2=O)cc1OC	-3%	11	21	7	36*
COc1ccc(C(=O)NC(=S)N(C)Cc2ccccc2)cc1Br	-3%	-17	1	-7	0
Cc1c(C(=O)NCC(C)(C)N2CCOCC2)cnn1-c1ncc2c(n1)-c1ccccc1CC2	-2%	·	·	·	·
O=C1NC(=O)C(Cc2ccccc2)(C2CCN(Cc3cccn3-c3cccnc3)CC2)N1 (configuration not stated)	-1%	·	·	·	·
COc1ccc(NC(=O)CSc2nc(O)c(Cc3ccccc3)c(=O)[nH]2)cc1	-2%	13	0	32*	0
Cn1cccc1/C=N\NC(=O)C1COc2ccc(C(C)(C)C)cc2O1 (configuration not stated)	-1%	-13	1	-11	1
Cc1cc(C(=O)N(Cc2cc3cc4c(cc3nc2N2CCOCC2)CCC4)CC2CCCO2)c(=O)[nH]c1C (configuration not stated)	4%	·	·	·	·
CC(=O)c1ccc(-c2cc(F)cc3c2OC(CNC(=O)Cc2cn4ccsc4n2)C3)s1 (configuration not stated)	-4%	·	·	·	·
COc1ccccc1NC(=O)COC(=O)Cc1cccs1	0%	7	1	0	-1
CCOc1ccc(S(=O)(=O)n2nc(C)cc2C)c2ccccc12	0%	9	5	35*	-1
Cc1sc2ncnc(Sc3ccccc3C(=O)O)c2c1C	-1%	1	0	35*	0
COC(=O)c1cc(CNC(=O)c2cnsn2)cc(NC(=O)c2ccccc2OC)c1	0%	·	·	·	·
